# The supplement of paper PMC8975748
# Structures can show the parent of a compound that is named as a salt. ± gives the standard deviation of the averaged measurements.
# Key:
# [1] = tested on: Saccharomyces cerevisiae BY4741 SeMeCo community; assay: mean cell size (pixel area) (pixels); higher = larger cells; conditions: 10 µM; 24 h; SM minimal medium
# Procedure, shortened: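 In this assay, mean cell pixel area per well was obtained from automated confocal images of paraformaldehyde-fixed yeast analysed in Harmony. The cells were a Saccharomyces cerevisiae BY4741 community with four plasmids, each complementing one auxotrophy and carrying a fluorescent marker, grown for 24 h in SM medium with drug at a final 10 µM in 384-well plates. Values are averaged across 3 replicates. Same SeMeCo high-content imaging drug screen: Selleck FDA-approved drugs at 10 µM, 24 h in SM medium, 384-well plates, 3 replicates.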
# [2] = tested on: Saccharomyces cerevisiae BY4741 SeMeCo community; assay: z-score of prototroph abundance vs DMSO median; higher = larger share of this subpopulation than in DMSO controls; conditions: 10 µM; 24 h; SM minimal medium; subpopulation (auxotrophy): Prototroph
# Procedure, shortened: (§1)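 Cells of a Saccharomyces cerevisiae BY4741 community, carrying four plasmids that each restored one auxotrophy and encoded a distinct fluorescent protein, were pre-grown overnight to OD600 1.0 and diluted to 0.3. A 70 µl volume was added to 384-well plates acoustically predosed with library drugs (10 µM final) and grown 24 h in minimal SM medium. After paraformaldehyde fixation, automated confocal microscopy was used, with single-auxotroph fluorescent strains for thresholds and autofluorescence correction. The abundance of each subpopulation was scored as a z-score against the vehicle-well median.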
# [3] = tested on: Saccharomyces cerevisiae BY4741 SeMeCo community; assay: z-score of subpopulation abundance vs DMSO median, subpopulation auxotrophic for U; higher = larger share of this subpopulation than in DMSO controls; conditions: 10 µM; 24 h; SM minimal medium; subpopulation (auxotrophy): U
# Procedure, shortened: as §1
# [4] = tested on: Saccharomyces cerevisiae BY4741 SeMeCo community; assay: z-score of subpopulation abundance vs DMSO median, subpopulation auxotrophic for H; higher = larger share of this subpopulation than in DMSO controls; conditions: 10 µM; 24 h; SM minimal medium; subpopulation (auxotrophy): H
# Procedure, shortened: as §1
# [5] = tested on: Saccharomyces cerevisiae BY4741 SeMeCo community; assay: z-score of subpopulation abundance vs DMSO median, subpopulation auxotrophic for LU; higher = larger share of this subpopulation than in DMSO controls; conditions: 10 µM; 24 h; SM minimal medium; subpopulation (auxotrophy): LU
# Procedure, shortened: as §1
# [6] = tested on: Saccharomyces cerevisiae BY4741 SeMeCo community; assay: z-score of subpopulation abundance vs DMSO median, subpopulation auxotrophic for LM; higher = larger share of this subpopulation than in DMSO controls; conditions: 10 µM; 24 h; SM minimal medium; subpopulation (auxotrophy): LM
# Procedure, shortened: as §1
# [7] = tested on: Saccharomyces cerevisiae BY4741 SeMeCo community; assay: z-score of subpopulation abundance vs DMSO median, subpopulation auxotrophic for HM; higher = larger share of this subpopulation than in DMSO controls; conditions: 10 µM; 24 h; SM minimal medium; subpopulation (auxotrophy): HM
# Procedure, shortened: as §1
# [8] = tested on: Saccharomyces cerevisiae BY4741 SeMeCo community; assay: z-score of subpopulation abundance vs DMSO median, subpopulation auxotrophic for HU; higher = larger share of this subpopulation than in DMSO controls; conditions: 10 µM; 24 h; SM minimal medium; subpopulation (auxotrophy): HU
# Procedure, shortened: as §1
# [9] = tested on: Saccharomyces cerevisiae BY4741 SeMeCo community; assay: z-score of subpopulation abundance vs DMSO median, subpopulation auxotrophic for UM; higher = larger share of this subpopulation than in DMSO controls; conditions: 10 µM; 24 h; SM minimal medium; subpopulation (auxotrophy): UM
# Procedure, shortened: as §1
# [10] = tested on: Saccharomyces cerevisiae BY4741 SeMeCo community; assay: z-score of subpopulation abundance vs DMSO median, subpopulation auxotrophic for HL; higher = larger share of this subpopulation than in DMSO controls; conditions: 10 µM; 24 h; SM minimal medium; subpopulation (auxotrophy): HL
# Procedure, shortened: as §1
# [11] = tested on: Saccharomyces cerevisiae BY4741 SeMeCo community; assay: z-score of subpopulation abundance vs DMSO median, subpopulation auxotrophic for HLU; higher = larger share of this subpopulation than in DMSO controls; conditions: 10 µM; 24 h; SM minimal medium; subpopulation (auxotrophy): HLU
# Procedure, shortened: as §1
# [12] = tested on: Saccharomyces cerevisiae BY4741 SeMeCo community; assay: z-score of subpopulation abundance vs DMSO median, subpopulation auxotrophic for HLM; higher = larger share of this subpopulation than in DMSO controls; conditions: 10 µM; 24 h; SM minimal medium; subpopulation (auxotrophy): HLM
# Procedure, shortened: as §1
# [13] = tested on: Saccharomyces cerevisiae BY4741 SeMeCo community; assay: z-score of subpopulation abundance vs DMSO median, subpopulation auxotrophic for HUM; higher = larger share of this subpopulation than in DMSO controls; conditions: 10 µM; 24 h; SM minimal medium; subpopulation (auxotrophy): HUM
# Procedure, shortened: as §1
# [14] = tested on: Saccharomyces cerevisiae BY4741 SeMeCo community; assay: z-score of subpopulation abundance vs DMSO median, subpopulation auxotrophic for LUM; higher = larger share of this subpopulation than in DMSO controls; conditions: 10 µM; 24 h; SM minimal medium; subpopulation (auxotrophy): LUM
# Procedure, shortened: as §1
# [15] = tested on: Saccharomyces cerevisiae BY4741 SeMeCo community; assay: z-score of subpopulation abundance vs DMSO median, subpopulation auxotrophic for HLUM; higher = larger share of this subpopulation than in DMSO controls; conditions: 10 µM; 24 h; SM minimal medium; subpopulation (auxotrophy): HLUM
# Procedure, shortened: as §1
# [16] = tested on: Saccharomyces cerevisiae BY4741 SeMeCo community; assay: z-score of subpopulation abundance vs DMSO median, subpopulation auxotrophic for L; higher = larger share of this subpopulation than in DMSO controls; conditions: 10 µM; 24 h; SM minimal medium; subpopulation (auxotrophy): L
# Procedure, shortened: as §1
smiles,measurement,setting,value
CCCN(CCC)CCc1cccc2c1CC(=O)N2 [Ropinirole HCl],mean cell size,[1],12.4 ± 0.22
same,z-score of prototroph abundance,[2],-0.81
same,z-score of subpopulation abundance,[3],0.26
same,z-score of subpopulation abundance,[4],-0.16
same,z-score of subpopulation abundance,[5],1.24
same,z-score of subpopulation abundance,[6],0.91
same,z-score of subpopulation abundance,[7],0.44
same,z-score of subpopulation abundance,[8],0.41
same,z-score of subpopulation abundance,[9],0.06
same,z-score of subpopulation abundance,[10],0.65
same,z-score of subpopulation abundance,[11],1.05
same,z-score of subpopulation abundance,[12],-0.19
same,z-score of subpopulation abundance,[13],0.58
same,z-score of subpopulation abundance,[14],1.74
same,z-score of subpopulation abundance,[15],0.64
C[C@]12CCC3=C4CCC(=O)C=C4CC[C@H]3[C@@H]1CC[C@@]2(O)CC#N [Dienogest],mean cell size,[1],12.4 ± 0.18
same,z-score of prototroph abundance,[2],0.42
same,z-score of subpopulation abundance,[16],0.12
same,z-score of subpopulation abundance,[4],0.11
same,z-score of subpopulation abundance,[5],-0.52
same,z-score of subpopulation abundance,[6],-0.44
same,z-score of subpopulation abundance,[7],-0.11
same,z-score of subpopulation abundance,[9],-0.39
same,z-score of subpopulation abundance,[10],0.26
same,z-score of subpopulation abundance,[11],-0.53
same,z-score of subpopulation abundance,[12],-0.38
same,z-score of subpopulation abundance,[14],0
same,z-score of subpopulation abundance,[15],-0.14
Nc1ccc(S(=O)(=O)Nc2ncccn2)cc1 [Sodium sulfadiazine],z-score of prototroph abundance,[2],-0.25
same,z-score of subpopulation abundance,[3],0.32
same,z-score of subpopulation abundance,[4],-0.33
same,z-score of subpopulation abundance,[5],0.3
same,z-score of subpopulation abundance,[6],0.18
same,z-score of subpopulation abundance,[8],-0.58
same,z-score of subpopulation abundance,[10],0.08
same,z-score of subpopulation abundance,[11],0.17
same,z-score of subpopulation abundance,[12],-0.23
same,z-score of subpopulation abundance,[13],-0.68
same,z-score of subpopulation abundance,[14],0.15
same,z-score of subpopulation abundance,[15],0.02
COc1ccc(Cc2cnc(N)nc2N)cc1OC [Diaveridine],mean cell size,[1],12.35 ± 0.055
same,z-score of prototroph abundance,[2],0.22
same,z-score of subpopulation abundance,[3],-0.37
same,z-score of subpopulation abundance,[4],-0.11
same,z-score of subpopulation abundance,[5],-0.41
same,z-score of subpopulation abundance,[7],-0.29
same,z-score of subpopulation abundance,[8],-0.25
same,z-score of subpopulation abundance,[9],-0.39
same,z-score of subpopulation abundance,[10],-0.33
same,z-score of subpopulation abundance,[11],0.14
same,z-score of subpopulation abundance,[12],-0.26
same,z-score of subpopulation abundance,[13],0.18
same,z-score of subpopulation abundance,[14],-0.41
same,z-score of subpopulation abundance,[15],0.06
CN(Cc1ccc(C(C)(C)C)cc1)Cc1cccc2ccccc12 [Butenafine HCl],mean cell size,[1],12.2 ± 0.22
same,z-score of subpopulation abundance,[3],-1.08
same,z-score of subpopulation abundance,[4],-0.76
same,z-score of subpopulation abundance,[5],-1.41
same,z-score of subpopulation abundance,[6],-0.39
same,z-score of subpopulation abundance,[8],-0.86
same,z-score of subpopulation abundance,[9],-1.21
same,z-score of subpopulation abundance,[10],-0.63
same,z-score of subpopulation abundance,[11],-0.68
same,z-score of subpopulation abundance,[13],-1.45
same,z-score of subpopulation abundance,[14],-0.75
CCOC(=O)C1=C(COCCN)NC(C)=C(C(=O)OC)C1c1ccccc1Cl (stereo not drawn) [Amlodipine Besylate],mean cell size,[1],12.6 ± 0.18
same,z-score of prototroph abundance,[2],2.4
same,z-score of subpopulation abundance,[3],-6.89
same,z-score of subpopulation abundance,[4],3.81
same,z-score of subpopulation abundance,[5],-6.85
same,z-score of subpopulation abundance,[6],6.36
same,z-score of subpopulation abundance,[8],-7.3
same,z-score of subpopulation abundance,[9],-8.17
same,z-score of subpopulation abundance,[10],4.37
same,z-score of subpopulation abundance,[11],-3.58
same,z-score of subpopulation abundance,[13],-6.15
same,z-score of subpopulation abundance,[15],-1.58
c1cnc2cc3c(cc2n1)[C@@H]1CNC[C@H]3C1 [Varenicline Tartrate],z-score of prototroph abundance,[2],0.71
same,z-score of subpopulation abundance,[16],-0.32
same,z-score of subpopulation abundance,[3],-0.22
same,z-score of subpopulation abundance,[4],0.28
same,z-score of subpopulation abundance,[5],-0.66
same,z-score of subpopulation abundance,[6],0.09
same,z-score of subpopulation abundance,[7],-0.22
same,z-score of subpopulation abundance,[8],-0.05
same,z-score of subpopulation abundance,[9],-0.54
same,z-score of subpopulation abundance,[10],0.16
same,z-score of subpopulation abundance,[11],-0.4
same,z-score of subpopulation abundance,[12],0.76
same,z-score of subpopulation abundance,[13],-0.72
same,z-score of subpopulation abundance,[15],0.16
C[C@@H](c1ncncc1F)[C@](O)(Cn1cncn1)c1ccc(F)cc1F [Voriconazole],mean cell size,[1],11.9 ± 0.18
same,z-score of prototroph abundance,[2],-11.6
same,z-score of subpopulation abundance,[3],-0.12
same,z-score of subpopulation abundance,[4],12.8
same,z-score of subpopulation abundance,[5],1.96
same,z-score of subpopulation abundance,[6],1.93
same,z-score of subpopulation abundance,[7],10.2
same,z-score of subpopulation abundance,[9],16.4
same,z-score of subpopulation abundance,[10],6.37
same,z-score of subpopulation abundance,[11],16.6
same,z-score of subpopulation abundance,[13],14.4
same,z-score of subpopulation abundance,[14],5.58
